Test results: PubChem BioAssay (Tox21)
Several values for one entry are separate records, joined by “and”; a condition that tells them apart may be missing. Equal values may be shown once. Results filed as inconclusive are left out. More than one record can exist for a structure, and the calls need not agree. Activity calls are given as the source filed them. Unless noted, calls follow the shape of the dose curve; as a rule, active = well fitted curve in the direction sought with a large enough effect in the repeat runs; inconclusive = weak or mixed curves; inactive = no such curve, though single readings can be large; an effect the other way counts as inactive or inconclusive.

Columns and labels:
[1] = qHTS assay for identifying genotoxic compounds that show differential cytotoxicity against isogenic chicken DT40 cell lines with known DNA damage response pathways - wild type cell line (AID 743012); also: nearly all actives have a fitted effect of over 60% in size; also: potency is read from the fitted curve at half-maximal effect
In short: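 Parental DNA repair-proficient DT40 cells, 300 per well, were pre-incubated ~0.5 h at 37 C/5% CO2, pin-dosed with compounds in DMSO, then incubated 40 h. Viability was read as CellTiter-Glo luminescence after 30 min at room temperature.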

[2] = qHTS assay for identifying genotoxic compounds that show differential cytotoxicity against isogenic chicken DT40 cell lines with known DNA damage response pathways - Rev3 mutant cell line (AID 743014); also: nearly all actives have a fitted effect of over 55% in size; also: potency is read from the fitted curve at half-maximal effect
[3] = qHTS assay for identifying genotoxic compounds that show differential cytotoxicity against isogenic chicken DT40 cell lines with known DNA damage response pathways - Rad54/Ku70 mutant cell line (AID 743015); also: nearly all actives have a fitted effect of over 60% in size; also: potency is read from the fitted curve at half-maximal effect
[4] = qHTS assay to identify small molecule antagonists of the androgen receptor (AR) signaling pathway - cell viability counter screen (AID 743033; also: nearly all actives have a fitted effect of over 45% in size)
[5] = qHTS assay to identify small molecule antagonists of the androgen receptor (AR) signaling pathway using the MDA cell line - cell viability counter screen (AID 743041; also: nearly all actives have a fitted effect of over 45% in size)
In short: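 Cells were plated at 3,000 per well and left 5 h. Compounds in DMSO were then pinned in, followed by R1881. After 16 h at 37C, CellTiter-Fluor fluorescence gave viability.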

[6] = molecular target: Androgen receptor (Homo sapiens) (UniProt P10275); experiment: qHTS assay to identify small molecule antagonists of the androgen receptor (AR) signaling pathway (AID 743035; active = well fitted inhibition curve with a large enough effect in the signal ratio in the repeat runs, not every such curve was filed as active; the % refers to the signal ratio)
In short: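 HEK293 cells stably carrying a UAS-driven beta-lactamase reporter (AR-UAS-bla GripTite) were plated for 4 h at 37C, then given compound and the agonist R1881 and incubated 16 h. Reporter activity was read by LiveBLAzer B/G FRET fluorescence after 2 h at room temperature.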

[7] = molecular target: Androgen receptor (Homo sapiens) (UniProt P10275); experiment: qHTS assay to identify small molecule agonists of the androgen receptor (AR) signaling pathway (AID 743036; active = well fitted activation curve with a large enough effect in the signal ratio in the repeat runs, with a control signal flat, not every such curve was filed as active; the % refers to the signal ratio)
In short: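 Cell-based FRET reporter assay: HEK293 line with a UAS-beta-lactamase construct, compounds added in DMSO, 16 h exposure at 37C, then 2 h substrate step at room temperature and fluorescence intensity read.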

[8] = molecular target: Androgen receptor (Homo sapiens) (UniProt P10275); experiment: qHTS assay to identify small molecule agonists of the androgen receptor (AR) signaling pathway using the MDA cell line (AID 743040; also: nearly all actives have a fitted effect of over 20% in size)
In short: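 Cells plated, 5 h at 37C/0% CO2; compound or DMSO pinned; 16 h at 37C; ONE-Glo added; luminescence measured after 30 min at room temperature. Reporter line: MDA-kb2 with MMTV-luciferase responsive to AR and GR.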

[9] = molecular target: Androgen receptor (Homo sapiens) (UniProt P10275); experiment: qHTS assay to identify small molecule antagonists of the androgen receptor (AR) signaling pathway using the MDA cell line (AID 743042; also: nearly all actives have a fitted effect of over 55% in size)
In short: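 Antagonist mode: compounds plus R1881 agonist added to MDA-kb2 AR-luc cells, incubated 16 h at 37C. Luciferase reporter luminescence quantified, with multiplexed CellTiter-Fluor readout for cell viability.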

Measured: Potency

Androgen receptor (Homo sapiens), sequence (P10275 whole entry, looked up): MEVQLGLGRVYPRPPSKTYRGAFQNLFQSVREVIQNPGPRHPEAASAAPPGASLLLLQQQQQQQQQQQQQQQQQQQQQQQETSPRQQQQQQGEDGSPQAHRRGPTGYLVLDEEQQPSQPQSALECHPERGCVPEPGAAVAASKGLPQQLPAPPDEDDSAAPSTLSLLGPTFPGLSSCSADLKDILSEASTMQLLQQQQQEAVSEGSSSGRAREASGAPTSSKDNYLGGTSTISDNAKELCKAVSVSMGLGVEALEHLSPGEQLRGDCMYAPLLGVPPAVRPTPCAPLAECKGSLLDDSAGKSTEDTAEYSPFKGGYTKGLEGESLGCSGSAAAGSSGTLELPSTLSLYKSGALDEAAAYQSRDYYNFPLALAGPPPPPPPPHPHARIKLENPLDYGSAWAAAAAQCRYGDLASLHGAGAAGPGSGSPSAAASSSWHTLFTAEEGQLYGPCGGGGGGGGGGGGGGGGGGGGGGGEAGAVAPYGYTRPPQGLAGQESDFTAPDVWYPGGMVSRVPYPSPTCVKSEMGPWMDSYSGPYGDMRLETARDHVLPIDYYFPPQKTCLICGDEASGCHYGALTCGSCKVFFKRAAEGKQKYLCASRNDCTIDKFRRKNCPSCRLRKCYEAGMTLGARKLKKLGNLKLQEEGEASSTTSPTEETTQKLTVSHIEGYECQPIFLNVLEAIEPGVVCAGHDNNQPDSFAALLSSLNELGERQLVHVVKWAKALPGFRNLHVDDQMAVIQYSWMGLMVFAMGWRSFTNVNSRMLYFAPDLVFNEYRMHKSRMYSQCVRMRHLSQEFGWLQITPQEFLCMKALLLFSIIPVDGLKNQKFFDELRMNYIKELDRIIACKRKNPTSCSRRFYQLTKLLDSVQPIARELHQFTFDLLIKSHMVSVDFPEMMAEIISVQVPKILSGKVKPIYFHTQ

O=C1CCCC(=O)C1
inactive: [1] | [2] | [3] | [4] | [5]

CC(C)(O)C#CC(C)(C)O
inactive: [1] | [2] | [3] | [4] | [5]

O=c1n(CCO)c(=O)n(CCO)c(=O)n1CCO
inactive and 61.1 µM (active): [2]
inactive: [1] | [3] | [4] | [5]

CCOC(=O)C(=O)OCC
inactive: [1] | [3] | [4] | [5]

CN(C(=O)c1c(O)c2ccccc2n(C)c1=O)c1ccccc1
inactive: [1] | [3] | [5]

Nc1cc(=O)[nH]c(N)n1
inactive: [1] | [2] | [3] | [4] | [5]

N[C@H](C(=O)O)c1ccc(O)cc1
inactive: [1] | [2] | [3] | [4] | [5]

CO[Si](CCCOCC1CO1)(OC)OC (stereo not given)
inactive: [1] | [3] | [4] | [5]

CN(C)CCCSc1ccccc1NC(=O)/C=C/c1ccccc1
active: [1] 26.6 µM | [2] 13.3 µM | [3] 29.8 µM
inactive: [4] | [5]

CC(=O)Nc1c(I)cc(I)c(C(=O)O)c1I
inactive: [1] | [3] | [5]

COc1cc(C(=O)N2CCCCCCC2)cc(OC)c1OC
inactive: [4] | [5]
active: [1] 21.1 µM

CN(C)CCCNCCCN(C)C
inactive: [1] | [3] | [4] | [5]

CCOC(=O)CC(C)=O
inactive: [1] | [2] | [3] | [4] | [5]

O=C1CCCCCCCCCCCN1
inactive: [1] | [2] | [3] | [4] | [5]

N[C@@H](C(=O)N[C@@H]1C(=O)N2C(C(=O)O)=C(Cl)CS[C@H]12)c1ccccc1
inactive: [1] | [2] | [3] | [4] | [5]

COC(=O)NN
inactive: [1] | [2] | [3] | [4] | [5]

FC(F)OC(Cl)C(F)(F)F (stereo not given)
inactive: [1] | [2] | [3] | [4] | [5]

COCCCOCCCOC
inactive: [1] | [2] | [3] | [4] | [5]

CC(=O)N(CC(O)CO)c1c(I)c(C(=O)NCCO)c(I)c(C(=O)NCC(O)CO)c1I (stereo not given)
inactive: [1] | [2] | [3] | [4] | [5]

COc1nc(N)nc2c1ncn2[C@@H]1O[C@H](CO)[C@@H](O)[C@@H]1O
inactive: [1] | [3] | [4] | [5]

CCCC(=O)O[C@]1(C(=O)CO)CC[C@H]2[C@@H]3CCC4=CC(=O)CC[C@]4(C)[C@H]3[C@@H](O)C[C@@]21C
inactive: [1] | [3] | [5]

CO[C@]12C[C@@H](COC(=O)c3cncc(Br)c3)CN(C)[C@@H]1Cc1cn(C)c3cccc2c13
inactive: [6] | [7] | [8] | [5] | [9]
active: [1] 5.96 µM | [2] 10.6 µM | [3] 11.9 µM

c1ccc([C@H]2CN3CCSC3=N2)cc1
inactive: [4] | [5]

CCCCCCCCCCCC
inactive: [1] | [2] | [4] | [5]

CCCN(CCC)CCc1cccc2c1CC(=O)N2
inactive: [1] | [3] | [4] | [5]

CC(C)(C)c1nnc(NS(=O)(=O)c2ccccc2)s1
inactive: [1] | [3] | [4] | [5]

CO/N=C(/C(=O)N[C@@H]1C(=O)N2C(C(=O)OCOC(=O)C(C)(C)C)=C(C)CS[C@H]12)c1csc(N)n1
inactive: [1] | [3] | [4] | [5]

NC(=O)c1cn(Cc2c(F)cccc2F)nn1
inactive: [1] | [2] | [3] | [4] | [5]

COc1c(N2C[C@@H]3CCCN[C@@H]3C2)c(F)cc2c(=O)c(C(=O)O)cn(C3CC3)c12
inactive: [1] | [3] | [4] | [5]

NS(=O)(=O)c1cc2c(cc1Cl)NC(C1CC3C=CC1C3)NS2(=O)=O (stereo not given)
inactive: [1] | [2] | [3] | [6] | [7] | [8] | [5] | [9]

N=c1nc(N2CCCCC2)cc(N)n1O
inactive: [3] | [4] | [5]

COCCc1ccc(OCC(O)CNC(C)C)cc1 (stereo not given)
inactive: [2] | [3] | [4] | [5]
inactive and 21.1 µM (active): [1]

C[C@H](NC(CCc1ccccc1)C(=O)O)C(=O)N1CCC[C@H]1C(=O)O (stereo not given in full)
inactive: [1] | [2] | [3] | [4] | [5]

COc1ccc(CCN(C)CCCC(C#N)(c2cc(OC)c(OC)c(OC)c2)C(C)C)cc1OC (stereo not given)
inactive: [4] | [5]
active: [1] 16.8 µM | [3] 29.8 µM

N#Cc1ccc(C2CCCc3cncn32)cc1 (stereo not given)
inactive: [1] | [2] | [3] | [4] | [5]

C=C1CC[C@H]2C[C@@H]1C2(C)C
inactive: [1] | [4] | [5]

OCCOc1ccc(OCCO)cc1
inactive: [1] | [3] | [4] | [5]

CC(C)=CCCC(C)CC(=O)O (stereo not given)
inactive: [1] | [2] | [3] | [4] | [5]

C[C@H]1C[C@@H](O)CC(C)(C)C1
inactive: [1] | [2] | [3] | [4] | [5]
